An excerpt weighted towards active compounds, which were near 15% of everything screened.
DT40 TDP1 CPT – DT40-hTDP1 cell growth loss with CPT | Potency, µM (series often up to 46.2 µM), without a hit: at the highest dose activity change, negative = growth inhibition, actives largely listed as inhibitors | chicken DT40 Tdp1-/-;hTDP1 cells + 20 nM CPT, ATP luminescence, 48 h | 420,000 compounds, 12% hits; also: nearly all actives have a fitted effect of over 55% in size
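Cell growth measured by CellTiter-Glo luminescence after a minimum 48 h, 37 C compound exposure with 20 nM CPT in Tdp1-knockout DT40 cells stably expressing hTDP1, seeded 400/well; qHTS titration format.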
Gal4-VP16 FLuc – inhibits Gal4-VP16 luciferase reporter, ROR gamma counter-screen; Drosophila S2 Gal4-VP16 UAS-luciferase, luminescence, 20 h; Potency, µM (titrated, usually from 53.6 µM), without a hit: top-dose activity, negative = inhibition, hits mostly inhibitors; 310,000 compounds, 3.5% hits; AID 2546;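 also: Gal4-VP16 expression switched on by copper sulfate through the metallothionein promoter; nearly all actives have a fitted effect of over 50% in size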
ELG1 DNA repair – ELG1-dependent DNA repair inhibition. HEK293T ELG1-luciferase reporter, luminescence, 16 h; DNA damage induced by 5-fluorouridine. Potency, µM (top dose mostly 46.1 µM), for the others: at the top dose activity change, negative = inhibition, hits mostly inhibitors. 330,000 compounds, 2.3% hits. AID 504467; also: nearly all actives have a fitted effect of over 55% in size
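Quantitative HTS, concentration-response format. 2,000 cells/well co-treated with 5-fluorouridine and compound, 16 hr in 5% CO2 at 37 °C; ONE-Glo luminescence read after 30 min.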
DT40 TDP1 no CPT – qHTS for Inhibitors of human tyrosyl-DNA phosphodiesterase 1 (TDP1): qHTS in cells in absence of CPT; Potency, µM (titrated, usually from 46.2 µM), for the others: top-dose activity change, negative = growth inhibition, actives largely listed as inhibitors; AID 686978, 2013; 420,000 compounds, 15% hits; DT40 Tdp1-/- hTDP1 cells, no CPT, ATP luminescence, 48 h; also: nearly all actives have a fitted effect of over 55% in size
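Compound effects on proliferation are scored in DT40 Tdp1-/-;hTDP1 cells in the absence of CPT. ATP levels (CellTiter-Glo luminescence) are recorded after a ≥48 hr, 37 °C incubation.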
12-LOX inh – blocks human arachidonate 12S-lipoxygenase; P18054; 580,000 compounds, 1.1% hits; purified 12hLO, xylenol orange hydroperoxide absorbance; Potency, µM (top dose mostly 108 µM), for inactives: at the highest dose activity change, negative = inhibition, actives largely listed as inhibitors
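Purified human 12hLO at 150 nM in 25 mM Hepes, 0.01% Triton X-100, pH 7.0, preincubated 15 min at room temperature with compound. Reaction started with 40 uM arachidonic acid, 30 min at room temperature. Hydroperoxide measured by Fe-xylenol orange, 573/405 nm absorbance ratio.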
RORg inh – inhibitors of mouse ROR gamma transcriptional activity | AID 2551 | 310,000 compounds, 5.4% hits | Drosophila S2 Gal4-RORgamma UAS-luciferase reporter, 20 h | Potency, µM (top dose mostly 53.6 µM), for the others: top-dose activity change, negative = inhibition, actives largely listed as inhibitors; also: nearly all actives have a fitted effect of over 60% in size
Target sequence (P51450 whole entry, looked up, the tested form may be a part): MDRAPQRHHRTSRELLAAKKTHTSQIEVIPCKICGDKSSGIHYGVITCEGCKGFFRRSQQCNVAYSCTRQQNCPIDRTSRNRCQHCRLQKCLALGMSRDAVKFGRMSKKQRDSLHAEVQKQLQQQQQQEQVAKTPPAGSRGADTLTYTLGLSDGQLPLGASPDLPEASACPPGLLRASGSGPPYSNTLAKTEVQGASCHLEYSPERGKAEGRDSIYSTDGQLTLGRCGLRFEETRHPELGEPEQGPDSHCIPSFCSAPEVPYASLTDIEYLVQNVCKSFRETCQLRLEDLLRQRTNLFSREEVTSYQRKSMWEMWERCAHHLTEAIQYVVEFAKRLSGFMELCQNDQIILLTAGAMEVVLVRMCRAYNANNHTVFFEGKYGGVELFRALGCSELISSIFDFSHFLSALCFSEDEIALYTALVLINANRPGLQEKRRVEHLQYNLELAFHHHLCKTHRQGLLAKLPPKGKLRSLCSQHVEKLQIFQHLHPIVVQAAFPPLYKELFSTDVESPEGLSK
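Schneider cells (Drosophila), stable Gal4 DBD–ROR gamma + UAS-luc; 1 hr cmpd preincubation; Cu2+ induction 700 uM final; 20 hr ambient; luminescence.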
* marks the source's active call; other numbers are inactive results; ? = inconclusive; . = not tested or not shown; [ ] = another dose, or the depositor's remark. Calls follow the shape of the dose curve; as a rule, active = well fitted curve in the direction sought with a large enough effect; inconclusive = small, poorly fitted or top-dose-only effect, or another doubt; inactive = no such curve, though single readings can be large; an effect the other way counts as inactive or inconclusive. % is scaled to controls: 0 for no effect and ±100 for the full control effect; potency is read from the fitted curve at half-maximal effect.

SMILES	DT40 TDP1 CPT	Gal4-VP16 FLuc	ELG1 DNA repair	DT40 TDP1 no CPT	12-LOX inh	RORg inh
Cc1ccc(OCc2cc(C(=O)N3CCCC(O)C3)no2)cn1 (stereo not drawn)	1%	-10%	?	0%	7%	18%
COc1cc(/C=N/N=C2/C(=O)Nc3ccccc32)cc(OC)c1O	-49%	-11%	?	?	-30%	-13%
CC(C)NC(=O)CNC(=O)CCc1ncc(-c2ccc(F)cc2F)o1	.	.	.	.	18%	.
COc1ccc(/C=N/OC(=O)c2ccc(C(F)(F)F)cc2)cc1OCc1ccccc1	.	.	.	.	4%	.
CCN(C1CCCCC1)S(=O)(=O)c1ccc(S(=O)(=O)NCc2ccncc2)cc1	7.3µM*	18µM*	?	9.2µM*	2%	-1%
CN(C)CCn1c(=O)n(Cc2ccccc2)c(=O)c2c3c(sc21)CCCCC3	-7%	-20%	2%	?	?	?
Cc1ccsc1-c1nc(-c2ccc3c(c2)OCCCO3)cs1	.	.	.	.	-32%	.
CCC(O)(CC)C(=O)NN(C(=O)CCl)c1ccccc1	13µM*	2%	?	15µM*	-29%	-28%
CCc1ccc(-c2cc(C)no2)cc1S(=O)(=O)N1CCN(c2ccc(OC)cc2)CC1	21µM*	2%	-26%	?	-7%	21%
CCCc1nc2oc3c(NCC(C)O)ncnc3c2c2c1CCCC2 (stereo not drawn)	?	-9%	23µM*	?	?	19%
CCc1ccccc1NC(=O)CN(c1ccc(C)c(C)c1)S(=O)(=O)c1ccsc1C(=O)OC	.	.	.	.	-4%	.
Cc1ccc(S(=O)(=O)C2(C(=O)NCc3ccc4c(c3)OCO4)CC2)cc1	?	16%	?	18µM*	36%	15%
C#CCN(C)Cc1nc(C2(O)CCN(CC3CCCCC3)CC2)cs1	.	.	.	.	36%[176 µM]	.
CCc1ccccc1NC(=O)N1CCc2c([nH]c3ccccc23)C1c1ccc(C)cc1 (stereo not drawn)	16µM*	.	.	15µM*	-27%	.
O[C@H]1C[C@H](c2ccccc2)N(Cc2cccs2)C[C@@H]1n1cc(-c2ccc(F)cc2)nn1	23µM*	.	.	23µM*	35µM*	.
CCSc1nnc([C@@H](NC(=O)OC(C)(C)C)C(C)CC)o1 (stereo partly drawn)	.	.	.	.	5%	.
COc1ccc(CNC(=O)Nc2nc(C(N)Cc3ccc(F)cc3)cs2)cc1 (stereo not drawn)	?	.	.	16µM*	-11%	.
O=C1N[C@@H](Cc2c[nH]c3ccccc23)COC(=O)[C@@H](Cc2ccc(F)cc2)CC/C=C/C[C@@H]1CC(=O)N(CCO)Cc1ccccc1	?	.	21µM*	26µM*	0%	.
CSc1ccccc1NC(=O)c1cc(-c2cccnc2)nc2ccc(Br)cc12	?	-25%	23µM*	21µM*	0%	-11%
COc1cc(C(=O)N/N=C/c2cc([N+](=O)[O-])cs2)cc(OC)c1OC	0.82µM*	?	1%	1µM*	18%	4µM*
COC(=O)c1[nH]c2cc(OC)c(OC)cc2c1/C=N/Nc1ccccc1	?	-8%	?	18µM*	?	-12%
COc1ccccc1CNc1nc2ccccc2nc1NS(=O)(=O)c1ccc(C)c(C)c1	.	.	.	.	5%	.
COc1ccccc1CN(C)CC(O)COc1c(C)ccc(C)c1C (stereo not drawn)	.	.	.	.	-12%	.
Fc1ccccc1N=C1NN=C(c2ccccc2)CS1	?	-17%	?	?	-2%	?
COC(=O)c1sccc1NC(=O)CSc1ccccc1NS(=O)(=O)c1ccc(F)cc1	-5%	-7%	-15%	-7%	-11%	?
SMILES	DT40 TDP1 CPT	Gal4-VP16 FLuc	ELG1 DNA repair	DT40 TDP1 no CPT	12-LOX inh	RORg inh
O=C(Nc1nc(C23CC4CC(CC(C4)C2)C3)cs1)c1cc(-c2ccncc2)nc2ccccc12	.	.	.	.	-38%	.
COc1ccc2c(C)c(CC(=O)N3CCOCC3)c(=O)oc2c1	.	.	.	.	9%	.
Cc1cccc(NC(=O)CSc2cn(CC(=O)N3CCCCCC3)c3ccccc23)c1	-6%	.	.	-29%	-9%	.
COCCOc1ccc(-c2ccc(C#N)cc2)cc1	.	.	.	.	37%	.
COc1ccc(CCn2c(-c3ccco3)nc3nc4ccccc4nc32)cc1	16µM*	?	?	10µM*	-12%	4%
CCN(CC)c1ccc(S(=O)(=O)N2CCOCC2)cc1NC(=O)COC(=O)/C=C/c1ccco1	23µM*	.	.	26µM*	-17%	.
COc1ccc(C2CC(c3ccccc3)=NN2C(=O)COC(=O)c2ccc(Cl)nc2)cc1 (stereo not drawn)	-19%	-15%	-6%	-38%	0%	-15%
CC(Sc1nncn1-c1cccc(Cl)c1)c1nc2ccccc2c(=O)[nH]1 (stereo not drawn)	.	.	.	.	-5%	.
COc1ccc(-c2cc3c(c4c2ccn4C)C2CCC3C2)cc1OC (stereo not drawn)	?	.	.	26µM*	-37%	.
Cc1ccc(S(=O)(=O)/N=C2\C=C(Nc3ccc(O)cc3)C(=O)c3ccccc32)cc1	2.1µM*	.	10µM*	2.9µM*	.	.
O=C(c1ccccc1Oc1ccc(C(F)(F)F)cc1[N+](=O)[O-])N1CCOCC1	-5%	6%	10%	16%	5%	16%
Cc1cc(C)cc(Oc2coc3cc(OCC(=O)NC4CCCCC4)ccc3c2=O)c1	?	.	.	21µM*	-10%	.
CC(=O)N/C(=C/c1cccnc1)C(=O)O	.	.	.	.	2%	.
COc1ccc(C(=O)O/N=C(\N)Cc2ccc([N+](=O)[O-])cc2)c(OC)c1	1.3µM*	-20%	?	1.8µM*	0%	1%
C=C(C)C1CC=C(C)/C(=N/NC(=S)Nc2ccccc2)C1 (stereo not drawn)	12µM*	1.1µM*	5%	6.5µM*	?	1.1µM*
O=C(NCc1ccc2c(c1)OCO2)c1n[nH]c(=O)c2ccccc12	?	-10%	?	?	6%	-1%
CCc1ccc(-n2c(=O)c3c4c(sc3n(CC(=O)c3ccc(Cl)cc3)c2=O)CCC4)cc1	2.6µM*	.	.	2.6µM*	0%	.
COc1ccc(CN2CCC(C)CC2)cc1	.	.	.	.	-55%	.
N#C/C(=C\c1cccnc1)C(=O)NC1CCCCC1	?	?	-11%	23µM*	10%	?
COc1ccccc1C(=O)NC(CCSC)C(=O)NCC(c1cccs1)N1CCOCC1 (stereo not drawn)	-22%	.	8%	-24%	-4%	.
O=S(CCN1CCN(Cc2c(F)cccc2Cl)CC1)c1ccccc1 (stereo not drawn)	.	.	.	.	11%	.

From PubChem BioAssay
